# HT1080NT lethal: qHTS for induction of synthetic lethality in tumor cells producing 2HG: qHTS for the HT-1080-NT fibrosarcoma cell line; HT-1080-NT fibrosarcoma viability, CellTiter-Glo ATP luminescence, 48 h; Potency, µM (top dose mostly 46.1 µM), actives largely listed as cytotoxic; hit rate 1.6% among 360,000; AID 686970, 2013;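 also: NT is the 2HG producing partner of a matched IDH1 knockdown line; nearly all actives have a fitted effect of over 55% in size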
#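 HT-1080-NT; 750 cells/well; 5% FBS RPMI; 48 h compound, 37 degrees C; CellTiter-Glo luminescence; curve fitting and curve-class assignment.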
# TDP1 cell CPT: qHTS for Inhibitors of human tyrosyl-DNA phosphodiesterase 1 (TDP1): qHTS in cells in presence of CPT; chicken DT40 Tdp1-/-;hTDP1 cells + 20 nM CPT, ATP luminescence, 48 h; Potency, µM (top dose mostly 46.2 µM), actives largely listed as inhibitors; hit rate 12% among 420,000; AID 686979, 2013; also: nearly all actives have a fitted effect of over 55% in size
#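 Cell growth measured by CellTiter-Glo luminescence after a minimum 48 h, 37 C compound exposure with 20 nM CPT in Tdp1-knockout DT40 cells stably expressing hTDP1, seeded 400/well; qHTS titration format.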
# uPA surface inh: qHTS for Inhibitors of Cell Surface uPA Generation; cell surface uPA generation assay, qHTS; Potency, µM (series often up to 38.3 µM), most hits filed as inhibitors; hit rate 0.31% among 330,000; active = well fitted inhibition curve with a large enough effect; inconclusive = small, poorly fitted or top-dose-only effect; inactive = no such curve, though single readings can be large or run the other way; tested in mouse RAW 264.7 cells; also: nearly all actives have a fitted effect of over 55% in size
# TDP1 cell noCPT: qHTS for Inhibitors of human tyrosyl-DNA phosphodiesterase 1 (TDP1): qHTS in cells in absence of CPT | DT40 Tdp1-/- hTDP1 cells, no CPT, ATP luminescence, 48 h | Potency, µM (titrated, usually from 46.2 µM), hits mostly inhibitors | hit rate 15% among 420,000; also: nearly all actives have a fitted effect of over 55% in size
#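 Seeded 400 DT40-hTDP1 cells/well (vehicle DMSO, no 20 nM CPT); pinned compounds; ≥48 hr at 37 °C; CellTiter-Glo luminescence as viability measure.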
# IL1B secr inh: qHTS for Inhibitors of Inflammasome Signaling: IL-1-beta AlphaLISA Primary Screen; AID 743279, 2014; hit rate 4.7% among 360,000; activity change, % at 57.5 µM; THP-1 LPS/ATP IL-1B secretion, AlphaLISA, 16 h; stronger effect = lower value; in the data active = activity change below about -50%; inconclusive = mostly about -30% to -49%
#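 THP-1 cells pretreated 1 hr with compounds (up to 57.5 uM final), then stimulated with LPS (250 ng/mL final) plus ATP (1.25 mM final); secreted IL-1B measured by AlphaLISA after 16 hr, decreased signal indicating inhibition.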
# HT1080 IDH1KD tx: qHTS for induction of synthetic lethality in tumor cells producing 2HG: qHTS for the HT-1080-IDH1KD cell line; HT-1080 IDH1 knockdown viability, ATP luminescence, 48 h; Potency, µM (top dose mostly 46.1 µM), actives largely listed as cytotoxic; hit rate 2% among 360,000; AID 686971, 2013
#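 Assay cells: HT-1080 with IDH1 knockdown, 750 per well, RPMI/5% FBS. Exposure: 48 h at 37 °C following 2 h pre-incubation. Read: CellTiter-Glo luminescence; fitted concentration-response, curve class assigned.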
# Numbers stand for hits; - = inactive; ? = inconclusive; . = no result shown; [ ] = dose if it differs, or a comment. This is a sample that favours compounds with a hit; in the whole collection about 19% have one here. Unless noted, calls follow the shape of the dose curve; as a rule, active = well fitted curve in the direction sought with a large enough effect; inconclusive = small, poorly fitted or top-dose-only effect, or another doubt; inactive = no such curve, though single readings can be large; an effect the other way counts as inactive or inconclusive.
SMILES,HT1080NT lethal,TDP1 cell CPT,uPA surface inh,TDP1 cell noCPT,IL1B secr inh,HT1080 IDH1KD tx
CCOc1ccc(Nc2nnc(-n3nc(C)cc3C)c3ccccc23)cc1,.,-,.,-,.,.
O=S(=O)(c1ccc(Oc2ccc3c(c2)OCO3)c(S(=O)(=O)N2CCOCC2)c1)N1CCOCC1,.,0.89µM,.,11µM,.,.
CC(=O)C1=C(c2ccccc2)NC(=O)NC1c1ccc(O)c(Cl)c1 (configuration not stated),-,-,-,-,-,-
CC(=O)C1=C(c2ccc(Cl)c(Cl)c2)N(C(C)=O)n2c(nnc2C2CCCCC2)S1,.,?,.,-,.,.
COc1ccccc1CNC(=O)Cn1cc(Br)ccc1=O,-,-,-,-,-,-
CN(CCc1ccc(Cl)c(Cl)c1)CC(O)COc1ccc(NS(C)(=O)=O)cc1 (configuration not stated),.,18µM,.,23µM,.,.
CCN1CCN(CNC(=O)c2cnccn2)CC1,-,18.4µM,-,-,-,-
CC[C@H](C)C(C(=O)N1CCN(C(=O)OC(C)(C)C)CC1)n1cc(C(CC(C)C)NC(=O)OC(C)(C)C)nn1 (some centres not stated),-,23.1µM,-,?,-,-
COc1ccc(OC)c(S(=O)(=O)Nc2cccc(-c3ccc(N4CCCCC4)nn3)c2)c1,.,-,.,-,.,.
CCn1cc(C(=O)N(C)c2cc(C)ccc2OC)c2cc(OC)c(OC)cc2c1=O,-,-,-,-,?,-
Cc1nn(C)c2c1c(C(F)(F)F)cc(=O)n2CC(=O)NCc1ccc(OC(C)C)cc1,.,-,.,?,.,.
CCS(=O)(=O)Nc1c(C(=O)OC)[nH]c2ccccc12,-,-,-,-,-,-
COCCC(=O)N1CCC(Oc2ccc(C(=O)N3C[C@H]4CC[C@H]3C4)cc2)CC1,-,-,-,-,-,-
COc1ccc(NS(=O)(=O)c2ccc3oc4ccccc4c3c2)cn1,?,23µM,-,?,-,-[9.24 µM]
O=C(O)c1ccc(-c2noc(-c3ccccc3F)n2)cc1,.,.,-,.,.,.
Cc1cc(/C=C2/NC(=O)N(c3ccccc3)C2=O)c(C)n1-c1cccnc1,-,25.9µM,-,?,-82.5,-
CC1CN(CC(O)COCc2ccc3c(c2)OCO3)CC(C)O1 (configuration not stated),-,?,-,-,-,-
O=S(=O)(c1ccc(F)cc1)N1CCN(Cc2cc3c(cc2Br)OCCO3)CC1,-,?,-,?,-,-
COc1ccccc1NC(=O)Cn1c(C)cc(=O)c2cccc(OC)c21,?,2.9µM,-,4.6µM,?,?
CCN(c1ccc(OC)cc1)S(=O)(=O)N1CCCC(C(=O)NCc2ccc(OC(C)C)cc2)C1 (configuration not stated),-,21µM,.,15µM,-,-
Cc1cc(C(=O)N2CCC2(C)C(=O)NS(=O)(=O)c2cccc(OC(F)F)c2)nn1C (configuration not stated),-,-,.,-,-,-
NC(=O)CSc1oc(-c2cccs2)nc1S(=O)(=O)c1ccc(Br)cc1,.,-,.,?,.,.
CCC(C(=O)N1CCOCC1)n1nc(C)n2c(cc3cc(C)ccc32)c1=O (configuration not stated),-,-,-,-,-,-
CCCCOC(=O)c1ccc(NC(=O)C(=O)NCCN(C)C)cc1,-,?,-,21µM,-,-
COc1ccc(N2CCN(C(=O)C(C)n3c(=O)cc(C(F)(F)F)c4c(C)nn(C)c43)CC2)cc1 (configuration not stated),.,11.6µM,.,11.6µM,.,.
SMILES,HT1080NT lethal,TDP1 cell CPT,uPA surface inh,TDP1 cell noCPT,IL1B secr inh,HT1080 IDH1KD tx
COc1ccccc1OCCn1cc(C(=O)c2cccs2)c2ccccc21,.,?,.,10µM,.,.
COc1cccc(NC(=O)c2ccccc2NS(C)(=O)=O)c1,-,?,-,21µM,-,-
CCc1nc2ccc(C(=O)Nc3cc(-c4ccccc4)ccc3OC)cn2c1N(C)CCC(C)C,?,18.4µM,.,20.6µM,?,?
C=CCn1c(SCC(=O)c2c(N)n(CCC)c(=O)n(C)c2=O)nnc1-c1ccncc1,-,-,-,-,-,-
O=C1OC2(c3ccccc31)c1ccccc1-c1ccccc12,-,-,-,?,-,?
COc1cccc(/C=C/C(=O)c2ccc(NS(=O)(=O)c3ccc(C)cc3)cc2)c1,?,18µM,-,21µM,-99,?
COc1ccc2c(c1)nc(-c1cccc(Br)c1)c(=O)n2C(c1ccccn1)c1nc2ccccc2[nH]1 (configuration not stated),-,?,.,?,-,-
Cc1ccc(-c2nc(Nc3ccc(N4CCOCC4)cc3)c3ccccc3n2)cc1,18.4µM,?,-,23.1µM,.,20.6µM
CCN1CCN=C1Nc1ccccc1,-,-,-,-,-,-
CCOc1cccc2sc(NC(=O)CS(=O)(=O)c3ccc(C)cc3)nc12,.,-,.,-,.,.
CC(C)Nc1nc(-c2ccccc2)nc(-n2ccnc2)n1,-,-,-,-,?,-
COCCCNC(=O)C[C@@H]1C[C@@]2(C(=O)OC)CC(C)(C)CC=C2N(Cc2ccc3c(c2)OCO3)C1=O,-,-,.,?,-,-
CCC(=O)c1ccc(OCC(=O)Nc2ccccc2N2CCCCC2)cc1,-,2.6µM,-,2.9µM,-,-
CC1CCCN(C2=C(NS(=O)(=O)c3ccc(Br)cc3)C(=O)c3ccccc3C2=O)C1 (configuration not stated),-,?,-,11.6µM,-,-
COc1ccccc1-c1ccnc(-n2ncc(C(=O)NCc3cccc(C)n3)c2C)n1,.,-[9.04 µM],.,-,.,.
Cc1ccc(S(=O)(=O)N2CCOCC2)cc1NC(=O)CNCc1ccc(Cl)cc1Cl,-,?,-,16µM,-,-
COc1ccccc1-c1cccc([C@@H]2C[C@H]3[C@H](CON3C)CN2C(=O)CCc2ccccc2)c1,-,18.4µM,-,?,-,-
CCOC(=O)C1(Cc2cccc(OC)c2)CCN(CC(O)CO)CC1 (configuration not stated),-,-,-,-,-,-
